The values below come from PubChem BioAssay (NCATS).

Experiment [1] addresses Transient receptor potential cation channel subfamily V member 1 (Homo sapiens) (UniProt Q8NER1). In words: HTS Assay for Compounds that Act as Enhancers of the Vanilloid Receptor 1 (AID 488979). Further: 0% is about no effect. The procedure, abridged: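 Calcium influx kinetics via Fluo-8 (480/520 nm) in TRPV1-expressing cells, 2000/well cultured overnight at 35.5C. Compound-alone read 3 min (agonist phase), followed by EC20 capsaicin challenge for 2 min (enhancer phase).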

Experiment [2] deals with Thyrotropin receptor (Homo sapiens) (UniProt P16473). In words: qHTS Assay for Antagonists of the Thyroid Stimulating Hormone Receptor (AID 488980). Further: series mostly up to about 58 µM; 0% is about no effect. The method in brief:
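HEK293 cells transfected with human TSHR, suspended in HEPES-buffered HBSS with 70 uM RO 20-1724, were treated with compounds plus TSH at EC80 (4 nM final). cAMP was measured by competitive HTRF (cryptate anti-cAMP antibody, cAMP-d2 acceptor).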
(qHTS replaces the single test concentration by a dilution series.)

The target in experiment [3] is D(1A) dopamine receptor (Homo sapiens) (UniProt P21728). Nature of the experiment: HTS Assay for Allosteric Agonists of the Human D1 Dopamine Receptor: Primary Screen for Agonists (AID 488981). Further: 0% is about no effect. The method in brief:
(§1)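 Calcium flux in an inducible, force-coupled HEK293 Trex D1 line (overnight at 30 C): agonist mode is the 180 s kinetic read after compound; potentiator mode is the following 180 s read after dopamine at EC20.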

Experiment [4] has the same target. Nature of the experiment: HTS Assay for Allosteric Agonists of the Human D1 Dopamine Receptor: Primary Screen for Potentiators (AID 488982). Further: 0% is about no effect. The procedure, abridged:
as §1

For experiment [5] the target is unchanged. Nature of the experiment: HTS Assay for Allosteric Agonists of the Human D1 Dopamine Receptor: Primary Screen for Antagonists (AID 488983).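 Further: calcium flux response to an EC80 dopamine challenge measured with no-wash dye; on the % scale 0 is the no-effect control and ±100 the full control effect; nearly all actives have a fitted effect of over 65% in size.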 The method in brief:
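Calcium flux readout, no-wash dye, inducible HEK293 T-REx D1 line (force-coupled). Compound added after 10 s baseline, 180 s kinetic read; then dopamine at EC80, further 180 s read.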

Experiment [6] in a line: Validation screen for small molecules that induce genotoxicity in human embryonic kidney (HEK293T) cells expressing luciferase-tagged ELG1 (AID 493106). Further: 0% is about no effect. The procedure, abridged:
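qHTS format; 2,000 HEK293T ELG1-luc cells/well; 23 nL compound via pin tool; 16 hr, 37 °C/5% CO2; ONE-Glo, 30 min RT; luminescence read.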

The target of experiment [7] is ATPase family AAA domain-containing protein 5 (Homo sapiens) (UniProt Q96QE3). In words: Validation screen for small molecules that inhibit ELG1-dependent DNA repair in human embryonic kidney (HEK293T) cells expressing luciferase-tagged ELG1 (AID 493107). Further: nearly all actives have a fitted effect of over 70% in size. Further: potency means the concentration at half of the fitted maximal effect. The procedure, abridged: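 ELG1-luciferase HEK293T reporter; 5-fluorouridine + compound/DMSO, 16 hr, 37 °C, 5% CO2; ONE-Glo 30 min RT; luminescence read, qHTS format.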

Experiment [8] deals with Thyrotropin-releasing hormone receptor (Homo sapiens) (UniProt P34981). In words: qHTS for Small Molecule Agonists and Allosteric Enhancers of Human TRH Receptor: Validation Screen for Agonists (AID 493127;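 active means calcium activation more than 3 SD above the typical response in the agonist read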;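 further: intracellular calcium rise by fluo-8 fluorescence before TRH EC20 addition; 0% is about no effect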). The settings on record: TRH receptor agonist cell assay; at 2 µM; stronger effect = higher value. The procedure, abridged:
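Read-out: intracellular calcium release measured kinetically by FDSS (fluo-8, ex 480/em 530 nm), 1 reading/s after a 10-cycle baseline. TRHR cells, 2000/well, cultured 18 h at 33.5C, dye-loaded at room temp. Compound-evoked positive calcium signal flags agonists.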

Experiment [9] is described as follows: qHTS for Inhibitors of Cell Surface uPA Generation: Validation Assay (AID 493164).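 Further: RAW 264.7 macrophage cells exposed to compound for 18 h; 0% is about no effect.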 The procedure, abridged: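 Compounds are titrated over seven points (2.45 nM–38.3 uM final) onto pre-plated RAW 264.7 cells and incubated for 18 h. Retained intracellular ATP, measured with ATP-Lite, indicates blocked lethal factor entry.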
In experiment [10] the target is Galactokinase (Homo sapiens) (UniProt P51570). In words: qHTS Validation Assay for Inhibitors of Human Galactokinase (GALK) (AID 493189). Further: 0% is about no effect. The procedure, abridged:
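GALK (5 nM) with 35 uM ATP and 100 uM galactose in HEPES pH8.0, MgCl2, NaCl, DTT, BSA; 1 h at room temperature. Residual ATP read by Kinase-Glo Plus luminescence after 10 min.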

The nature of experiment [11]: Validation screen for small molecules that induce DNA re-replication in SW480 colon adenocarcinoma cells (AID 504364). Further: 0% is about no effect. The method in brief:
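Read-out: total Hoechst intensity of nuclei by fluorescence scanning imager; hits raise the fraction of nuclei with elevated DNA content. Cells received compound for 48 hr at 37 C before a 40 min stain.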

The target of experiment [12] is Peptidyl-prolyl cis-trans isomerase NIMA-interacting 1 (Homo sapiens) (UniProt Q13526). Nature of the experiment: qHTS Validation Assay to Find Inhibitors of Pin1 (AID 504536; active means well fitted inhibition curve with a large enough effect in the polarisation, with a control signal flat, not every such curve was filed as active; the % refers to the polarisation;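 further: 0% = full Pin1 enzyme wells and -100% = no-enzyme wells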). The procedure, abridged:
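Fluorescence polarization competition: compounds (titration) displace HiFluor-488-labeled Pin1-1b peptide from Pin1 (0.3 uM final) in pH 7.5 HEPES buffer with DTT, 10 min at room temperature; %Activity normalized to no-enzyme wells, curves fitted.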

For experiment [13], the target named is Phosphoglycerate kinase, glycosomal (Trypanosoma brucei brucei) (UniProt P07378). Nature of the experiment: qHTS Validation Assay to Find Inhibitors of Phosphoglycerate Kinase (AID 504547).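 Further: control wells lack PGK and mark full inhibition.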 The method in brief: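 Luminescence end-point (Kinase-Glo Plus, 10 min) after a 60 min room-temperature coupled reaction. GAPDH at 100nM final supplies 1,3-BPG to PGK. Buffer: 100mM TEA pH 7.6, 5mM MgCl2, 0.01% Tween-20. Wells lacking PGK served as controls.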

For experiment [14], the target named is phosphoglycerate mutase (Leishmania major) (UniProt Q4Q090). Nature of the experiment: qHTS Validation Assay to Find Inhibitors of Phosphoglycerate Mutase (AID 504548). Further: series mostly up to about 58 µM; on the % scale 0 is the no-effect control and ±100 the full control effect. The settings on record: Potency: inhibition qHTS. The procedure, abridged: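 Lm PGAM at 1.25 nM final with substrate in 100 mM TEA pH 7.6, 5 mM MgCl2, 0.01% Tween-20; 45 min at room temperature. Kinase-GloPlus added, 10 min, end-point luminescence read.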

The target in experiment [15] is Ubiquitin carboxyl-terminal hydrolase 1 (Homo sapiens) (UniProt O94782). In words: Inhibitors of USP1/UAF1: Pilot qHTS (AID 504865). Further: nearly all actives have a fitted effect of over 35% in size. Further: potency means the concentration at half of the fitted maximal effect. The method in brief:
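USP1/UAF1 complex (1nM) preincubated with compound 15 min at room temperature, then Ub-Rho substrate (150nM final) added. Fluorescence read kinetically at 480/540 nm, 6 reads every 60 seconds. Buffer: 50mM HEPES pH 7.8, 0.5mM EDTA, 0.1 mg/ml BSA, 1mM TCEP, 0.01% Tween-20.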

Experiment [16] in a line: qHTS for Inhibitors of ATXN expression: Validation of Cytotoxic Assay (AID 588349). Further: on the % scale 0 is the no-effect control and ±100 the full control effect. The procedure, abridged: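 Cytotoxicity counter-screen: HEK293 cells exposed to compound titrations, 72 hr, 37 degrees C. Read-out is intracellular ATP (CellTiter Glo luminescence) as a viability measure.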
Experiment [17] can be described thus: qHTS for Inhibitors of ATXN expression: Validation (AID 588378). Further: series mostly up to about 57 µM; on the % scale 0 is the no-effect control and ±100 the full control effect; nearly all actives have a fitted effect of over 75% in size. The method in brief: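 Luminescence from an ATXN2-FFLuc reporter in HEK293 cells served as read-out after 24 h compound treatment at 37 degrees C; CellTiter-Fluor fluorescence was recorded first to assess viability.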
Experiment [18] in a line: Nrf2 qHTS screen for inhibitors: Validation (AID 493153; active means well fitted inhibition curve with a large enough effect in the main read-out, with a control signal flat, not every such curve was filed as active). The settings on record: Potency: luciferase luminescence; viability change: measured here: cytotoxicity max response. The method in brief: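 Concentration-response test in A549 ARE_Fluc reporter cells (5% FBS OPTI-MEM), compound exposure 18-24 h at 37°C, 5% CO2. Cell viability measured first by CellTiter-Fluor fluorescence; ARE-driven luciferase luminescence then measured as Nrf2 activity.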

The structures appear in SMILES notation. Values joined by “and” are separate entries in the source; they are usually repeats but may differ in a detail not shown here. Equal values may be shown once. Results filed as inconclusive are left out. Active and inactive are the calls of the source. Unless noted, the call rests on the fitted dose curve; in most records, active means well fitted curve in the direction sought with a large enough effect; inconclusive means small, poorly fitted or top-dose-only effect, or another doubt; inactive means no such curve, though single readings can be large; an effect the other way counts as inactive or inconclusive.

Sequence of D(1A) dopamine receptor (Homo sapiens) (P21728 whole entry, looked up): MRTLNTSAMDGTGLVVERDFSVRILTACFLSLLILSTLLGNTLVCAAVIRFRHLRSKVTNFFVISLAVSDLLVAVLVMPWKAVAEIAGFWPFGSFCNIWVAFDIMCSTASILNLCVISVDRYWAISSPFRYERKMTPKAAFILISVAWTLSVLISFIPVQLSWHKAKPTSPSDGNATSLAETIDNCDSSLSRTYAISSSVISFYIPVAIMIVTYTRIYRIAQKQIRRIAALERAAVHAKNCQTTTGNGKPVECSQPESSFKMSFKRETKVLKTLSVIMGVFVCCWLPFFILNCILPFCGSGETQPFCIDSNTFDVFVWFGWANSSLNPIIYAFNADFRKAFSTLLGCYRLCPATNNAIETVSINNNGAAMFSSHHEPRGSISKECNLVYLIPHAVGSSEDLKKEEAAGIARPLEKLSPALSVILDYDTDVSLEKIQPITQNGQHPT
Sequence of Phosphoglycerate kinase, glycosomal (Trypanosoma brucei brucei) (P07378 whole entry, looked up): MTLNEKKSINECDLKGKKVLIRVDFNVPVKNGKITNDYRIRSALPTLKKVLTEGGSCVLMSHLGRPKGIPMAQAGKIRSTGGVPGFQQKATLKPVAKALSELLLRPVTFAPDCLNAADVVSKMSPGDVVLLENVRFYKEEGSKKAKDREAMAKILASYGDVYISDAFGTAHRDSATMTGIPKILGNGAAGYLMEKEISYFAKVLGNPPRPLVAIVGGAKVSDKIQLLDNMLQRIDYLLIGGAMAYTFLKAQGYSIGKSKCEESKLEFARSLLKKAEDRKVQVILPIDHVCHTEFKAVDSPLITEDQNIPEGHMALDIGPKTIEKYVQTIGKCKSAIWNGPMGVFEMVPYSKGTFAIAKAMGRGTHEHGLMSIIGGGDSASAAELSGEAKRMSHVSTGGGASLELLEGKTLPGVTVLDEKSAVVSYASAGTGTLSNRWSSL
Sequence of Thyrotropin-releasing hormone receptor (Homo sapiens) (P34981 whole entry, looked up): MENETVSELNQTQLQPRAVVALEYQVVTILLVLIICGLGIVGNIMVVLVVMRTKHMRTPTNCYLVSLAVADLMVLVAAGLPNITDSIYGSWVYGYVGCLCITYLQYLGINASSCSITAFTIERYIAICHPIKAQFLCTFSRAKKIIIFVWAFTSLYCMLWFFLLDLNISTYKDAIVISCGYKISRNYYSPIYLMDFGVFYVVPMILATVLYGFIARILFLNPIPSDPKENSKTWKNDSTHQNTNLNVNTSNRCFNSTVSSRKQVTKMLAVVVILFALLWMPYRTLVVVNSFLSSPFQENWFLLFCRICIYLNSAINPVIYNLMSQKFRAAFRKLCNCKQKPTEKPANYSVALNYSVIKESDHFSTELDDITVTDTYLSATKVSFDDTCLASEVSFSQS
Sequence of Transient receptor potential cation channel subfamily V member 1 (Homo sapiens) (Q8NER1 whole entry, looked up): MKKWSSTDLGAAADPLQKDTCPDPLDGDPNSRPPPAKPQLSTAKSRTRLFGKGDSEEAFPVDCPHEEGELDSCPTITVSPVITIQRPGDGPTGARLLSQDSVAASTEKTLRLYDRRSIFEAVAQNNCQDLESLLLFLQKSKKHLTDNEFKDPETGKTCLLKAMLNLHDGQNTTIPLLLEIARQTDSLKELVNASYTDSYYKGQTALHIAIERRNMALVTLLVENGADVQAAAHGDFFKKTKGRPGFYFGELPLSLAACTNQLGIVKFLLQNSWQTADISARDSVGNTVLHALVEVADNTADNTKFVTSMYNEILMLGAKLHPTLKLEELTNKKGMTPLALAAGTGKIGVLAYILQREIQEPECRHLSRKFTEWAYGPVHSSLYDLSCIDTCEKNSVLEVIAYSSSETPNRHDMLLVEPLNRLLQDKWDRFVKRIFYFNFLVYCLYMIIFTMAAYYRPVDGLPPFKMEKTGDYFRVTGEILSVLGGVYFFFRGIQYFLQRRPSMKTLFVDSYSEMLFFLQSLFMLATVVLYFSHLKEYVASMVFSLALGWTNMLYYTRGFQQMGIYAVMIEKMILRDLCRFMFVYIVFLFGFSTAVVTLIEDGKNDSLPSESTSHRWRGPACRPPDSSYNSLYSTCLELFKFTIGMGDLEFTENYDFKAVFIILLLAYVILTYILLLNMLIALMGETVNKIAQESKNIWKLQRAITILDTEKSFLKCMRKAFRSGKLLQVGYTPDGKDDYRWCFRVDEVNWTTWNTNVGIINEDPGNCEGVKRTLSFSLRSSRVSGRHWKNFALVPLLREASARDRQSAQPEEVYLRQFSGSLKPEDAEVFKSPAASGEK
Sequence of Galactokinase (Homo sapiens) (P51570 whole entry, looked up): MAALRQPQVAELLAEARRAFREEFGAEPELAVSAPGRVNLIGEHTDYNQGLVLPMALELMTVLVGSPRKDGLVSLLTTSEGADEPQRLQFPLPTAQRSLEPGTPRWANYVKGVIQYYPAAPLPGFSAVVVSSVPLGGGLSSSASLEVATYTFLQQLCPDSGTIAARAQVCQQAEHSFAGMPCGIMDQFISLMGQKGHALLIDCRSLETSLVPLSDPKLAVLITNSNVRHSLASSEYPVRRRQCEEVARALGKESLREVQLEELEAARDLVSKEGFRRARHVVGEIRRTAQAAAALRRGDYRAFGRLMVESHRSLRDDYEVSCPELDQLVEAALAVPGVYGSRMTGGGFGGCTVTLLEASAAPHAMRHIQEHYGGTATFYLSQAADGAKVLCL
Sequence of Peptidyl-prolyl cis-trans isomerase NIMA-interacting 1 (Homo sapiens) (Q13526 whole entry, looked up): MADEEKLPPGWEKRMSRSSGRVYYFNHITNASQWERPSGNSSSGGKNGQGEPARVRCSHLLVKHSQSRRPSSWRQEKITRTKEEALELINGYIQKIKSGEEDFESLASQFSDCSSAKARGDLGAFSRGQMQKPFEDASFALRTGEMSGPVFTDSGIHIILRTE
Sequence of phosphoglycerate mutase (Leishmania major) (Q4Q090 1-553): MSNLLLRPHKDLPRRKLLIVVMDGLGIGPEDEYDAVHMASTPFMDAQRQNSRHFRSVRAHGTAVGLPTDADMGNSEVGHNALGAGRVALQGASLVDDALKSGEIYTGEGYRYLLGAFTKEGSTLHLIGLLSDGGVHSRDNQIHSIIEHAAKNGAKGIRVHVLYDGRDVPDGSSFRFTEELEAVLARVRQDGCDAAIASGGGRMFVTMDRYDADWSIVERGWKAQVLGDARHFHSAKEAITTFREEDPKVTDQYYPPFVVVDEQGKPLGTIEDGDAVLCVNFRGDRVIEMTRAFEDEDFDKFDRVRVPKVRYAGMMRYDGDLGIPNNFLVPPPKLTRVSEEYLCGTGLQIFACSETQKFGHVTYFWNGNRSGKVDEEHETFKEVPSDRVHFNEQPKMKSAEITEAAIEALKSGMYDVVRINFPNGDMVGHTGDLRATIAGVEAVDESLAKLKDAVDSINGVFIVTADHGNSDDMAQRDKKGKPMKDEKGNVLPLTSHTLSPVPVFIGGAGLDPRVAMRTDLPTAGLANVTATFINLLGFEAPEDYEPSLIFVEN
Sequence of Ubiquitin carboxyl-terminal hydrolase 1 (Homo sapiens) (O94782 whole entry, looked up): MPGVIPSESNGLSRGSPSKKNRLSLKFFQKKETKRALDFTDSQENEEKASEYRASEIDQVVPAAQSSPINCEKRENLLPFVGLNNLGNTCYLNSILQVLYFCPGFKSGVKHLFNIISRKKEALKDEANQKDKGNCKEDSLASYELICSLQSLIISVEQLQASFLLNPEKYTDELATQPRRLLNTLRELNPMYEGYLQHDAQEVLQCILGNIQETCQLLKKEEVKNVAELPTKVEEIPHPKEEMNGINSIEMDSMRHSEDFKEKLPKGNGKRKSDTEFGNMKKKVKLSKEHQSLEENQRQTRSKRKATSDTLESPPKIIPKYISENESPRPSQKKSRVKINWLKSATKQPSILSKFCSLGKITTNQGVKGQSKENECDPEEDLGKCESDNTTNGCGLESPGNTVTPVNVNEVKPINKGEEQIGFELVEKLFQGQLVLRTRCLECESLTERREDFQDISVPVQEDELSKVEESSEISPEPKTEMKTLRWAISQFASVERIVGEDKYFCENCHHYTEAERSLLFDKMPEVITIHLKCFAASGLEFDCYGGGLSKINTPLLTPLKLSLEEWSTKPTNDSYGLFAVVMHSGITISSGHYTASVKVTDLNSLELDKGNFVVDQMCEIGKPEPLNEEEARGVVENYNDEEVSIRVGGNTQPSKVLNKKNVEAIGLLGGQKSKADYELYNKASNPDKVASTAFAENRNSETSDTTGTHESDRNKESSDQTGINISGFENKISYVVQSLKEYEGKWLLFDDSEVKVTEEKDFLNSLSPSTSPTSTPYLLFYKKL
Sequence of Thyrotropin receptor (Homo sapiens) (P16473 whole entry, looked up): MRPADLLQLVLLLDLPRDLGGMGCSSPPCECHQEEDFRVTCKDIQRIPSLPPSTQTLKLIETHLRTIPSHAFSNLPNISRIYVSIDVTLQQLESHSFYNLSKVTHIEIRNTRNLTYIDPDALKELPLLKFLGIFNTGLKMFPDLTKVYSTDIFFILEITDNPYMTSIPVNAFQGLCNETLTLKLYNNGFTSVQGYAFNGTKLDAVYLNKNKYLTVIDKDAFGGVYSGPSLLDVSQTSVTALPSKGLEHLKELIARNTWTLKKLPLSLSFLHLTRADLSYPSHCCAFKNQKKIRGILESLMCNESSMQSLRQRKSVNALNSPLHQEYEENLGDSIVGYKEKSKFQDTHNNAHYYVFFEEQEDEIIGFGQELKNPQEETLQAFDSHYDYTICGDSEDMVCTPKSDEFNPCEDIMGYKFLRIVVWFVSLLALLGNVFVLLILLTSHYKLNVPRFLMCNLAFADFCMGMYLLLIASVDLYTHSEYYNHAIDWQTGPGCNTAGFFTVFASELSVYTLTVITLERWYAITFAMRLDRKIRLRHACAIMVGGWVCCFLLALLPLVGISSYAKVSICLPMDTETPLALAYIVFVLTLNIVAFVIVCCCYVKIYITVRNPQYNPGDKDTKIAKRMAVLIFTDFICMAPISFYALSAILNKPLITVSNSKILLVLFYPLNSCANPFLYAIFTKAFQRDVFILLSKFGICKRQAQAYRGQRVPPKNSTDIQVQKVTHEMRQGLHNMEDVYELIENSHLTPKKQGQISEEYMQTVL

With `C[N+](C)(C)CC=O`, the result in experiment [1], in [2] and in [9] was inactive. Also, the Potency result in experiment [3], in experiment [4], in [5], in experiment [6], in experiment [7] and in experiment [10] was “inactive” in each case. Moreover, the Potency entry in [11], in [12], in [13], in experiment [14], in [15] and in experiment [16] was “inactive” each time. Also, in experiment [17], the Potency result was “inactive”. Also, the activation in experiment [8] was 1.56% (inactive).

Regarding `Cn1c(=O)c2[nH]c(C3CCCC3)nc2n(C)c1=O`, the outcome in experiment [1] and in [2] was inactive. In addition, the Potency entry in experiment [3], in experiment [4], in [5], in experiment [6], in [7] and in [18] was “inactive” in each case. The Potency entry in experiment [10], in [11], in experiment [12], in [13], in experiment [14] and in experiment [15] was “inactive” throughout. Moreover, the Potency result in experiment [16] and in experiment [17] was “inactive” throughout. The activation in experiment [8] is 0.125% (inactive). Besides, the viability change in [18] was determined as 1.08%.

As to `CC(N)=O`, the result in experiment [1], in experiment [2] and in experiment [9] was inactive. Besides, the Potency entry in [3], in experiment [4], in [5], in experiment [6], in experiment [7] and in experiment [18] was “inactive” throughout. Further, the Potency result in experiment [10], in experiment [11], in experiment [14], in [15] and in experiment [16] was “inactive” each time. In experiment [8], the activation was 0.25% (inactive). Moreover, the viability change in [18] was found to be 1.69%.

Regarding `CCCCCCN(CCCCCC)C(=O)Cc1c(-c2ccc(F)cc2)[nH]c2ccccc12`, the outcome in experiment [1], in [2] and in [9] was inactive. For the same compound, the Potency entry in experiment [3], in experiment [4], in [5], in experiment [6], in experiment [7] and in experiment [10] was “inactive” throughout. The Potency entry in experiment [12], in experiment [13], in experiment [14], in [16] and in [17] was “inactive” each time. Besides, in experiment [8], the activation was -4% (inactive).

As to `O=c1onc2cnc3ccccc3n12`, the outcome in experiment [1], in experiment [2] and in experiment [9] was inactive. Further, the Potency entry in [3], in experiment [4], in experiment [5], in [6], in [7] and in [18] was “inactive” throughout. Further, the Potency entry in experiment [10], in [12], in experiment [13], in [14], in [15] and in experiment [16] was “inactive” throughout. Further, the Potency result in experiment [17] is “inactive”. Further, in experiment [8], the activation is 0.875% (inactive). For the same compound, the viability change in [18] was -4.79%.

For the compound `C=C1C(=O)O[C@@H]2[C@H]3O[C@]3(C)CCC=C(C)CC[C@@H]12`, the result in [1], in experiment [2] and in experiment [9] was inactive. Further, the Potency entry in [3], in [4], in experiment [5], in experiment [6], in experiment [10] and in experiment [11] was “inactive” throughout. In addition, the Potency result in experiment [12], in experiment [13], in [14] and in [15] was “inactive” in each case. Moreover, the Potency in [7] was 25.9 µM (active). Besides, the activation in [8] is -0.125% (inactive).

Regarding `Cc1nc(N=Nc2cc(S(=O)(=O)O)c3cc([N+](=O)[O-])cc(S(=O)(=O)O)c3c2)c(COP(=O)(O)O)c(C=O)c1O`, the outcome in experiment [1], in experiment [2] and in experiment [9] was inactive. Moreover, the Potency entry in experiment [3], in experiment [4], in experiment [5], in experiment [6], in [7] and in [18] was “inactive” in each case. In addition, the Potency entry in experiment [10], in experiment [11], in [13], in experiment [14] and in experiment [16] was “inactive” throughout. Further, the activation in experiment [8] was 0.25% (inactive). The viability change in [18] was -14.8%. The Potency in experiment [15] is 50.1 µM (active) and 39.8 µM (active).

With `Cn1ccnc1`, the result in experiment [1], in experiment [2] and in [9] was inactive. In addition, the Potency entry in [3], in experiment [4], in experiment [5], in [6], in experiment [7] and in experiment [10] was “inactive” each time. In addition, the Potency entry in [11], in experiment [12], in [14], in experiment [15], in experiment [16] and in experiment [17] was “inactive” throughout. The activation in [8] is 1.38% (inactive).
